Assay results reported in PubChem BioAssay AID588692 (Broad Institute, 2011).
The campaign covered roughly 360,000 compounds. About 830 (0.23%) were called active. This excerpt belongs to a sample that is enriched for actives. Values without a mark were called inactive.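 Rule for the calls: active = mean luciferase reporter signal, scaled so untreated is 0 and the glycosylation-blocking control 100, at or above a set limit in every replicate; inconclusive = mean reaches the limit but not every replicate does; inactive = mean below the limit.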

Assay: increase of ERlucT glycosylation luciferase signal, primary screen, N-linked glycosylation inhibitor project, D54 ERlucT cells, luminescence, set 2 (AID 588692);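 note: luciferase carries N-glycosylation sites so blocking glycosylation raises the light; 0% = median of neutral control wells and 100% = median of 100 nM tunicamycin wells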
Details: 24 h, at 12.5 µM, stronger effect = higher value, percent of 100 nM tunicamycin response

SMILES	reporter increase
CC1CCCCN1C(=O)Cn1c(=O)oc2cc(S(=O)(=O)N3CCCCC3)ccc21 (centres undefined)	-0.145%
COc1ccc2c(c1)[C@H]1[C@H](CO2)[C@H](c2ccccc2)[C@]2(C)C(=O)Nc3cc(F)c(F)cc3C(=O)N12	42% (active)
C[C@H](CO)N1C[C@H](C)[C@H](CN(C)CC2CC2)Oc2ccc(NC(=O)CCN3CCOCC3)cc2C1=O	1.29%
CCC1=C(OC(=O)N(CC)CC)N2C(=O)OC(=NCCc3c[nH]c4ccccc34)[C@]2(C)[C@H]2C1=CC[C@H]1C(=O)N(CC)C(=O)[C@H]12	-4.07%
CCCCN(C)C(=O)c1ccc2c(c1)N(CC)C(=O)c1ccccc1S2(=O)=O	2.3%
Cc1cccc(S(=O)(=O)N2CN(CC3CCCO3)c3nc4ccccc4nc32)c1 (centres undefined)	0.557%
CC(C)(Oc1ccc(C2CC2(Cl)Cl)cc1)C(=O)O (centres undefined)	4.07%
CN1CCN(Cc2nc3c(c(=O)n(C)c(=O)n3C)n2Cc2cccc3ccccc23)CC1	-0.438%
Cc1[nH]n(C(N)=S)c(=O)c1N=Nc1ccc(Cl)cc1Cl	-0.0505%
O=C1CN(C(=O)COC(=O)C2CC(=O)N(Cc3ccco3)C2)c2ccccc2N1 (centres undefined)	1.95%
C/C(=N\OCC(=O)Nc1ccc(Br)cc1)c1cccs1	2.32%
CCCc1nc2ccccc2c(C(=O)OCc2nnc(-c3cc(OC)c(OC)c(OC)c3)o2)c1CC	1.91%
NC(=O)CC(NC(=O)Cc1ccc(Br)cc1)c1ccc(NC2CC3CCC2C3)c([N+](=O)[O-])c1 (centres undefined)	43% (active)
Cc1cccc(N2C(=O)N3[C@H](c4ccc(F)cc4)[C@@H]4C(=O)N(C5CCCCC5)C(=O)[C@@H]4[C@]3(Cc3ccccc3)C2=O)c1	78.2% (active)
CC1CCCCN1CCCNc1ccc(C(CC(N)=O)NC(=O)c2ccccc2)cc1[N+](=O)[O-] (centres undefined)	2.79%
O=C(CCNS(=O)(=O)c1ccccc1)NCCSc1ccc(Br)cc1	2.32%
NC(=O)CC(NC(=O)Cc1cccc2ccccc12)c1ccc(NCc2cc(F)ccc2F)c([N+](=O)[O-])c1 (centres undefined)	16%
COc1ccc(Cl)cc1NS(=O)(=O)c1cccc(C(=O)NC2CCC(O)CC2)c1 (centres undefined)	-1%
CC(=O)c1ccc(S(=O)(=O)NCCC(=O)N2CCN(c3ccccn3)CC2)cc1	-0.855%
Cc1cc(C)c2nc(SCC(=O)N(C)C3CCS(=O)(=O)C3)cc(C)c2c1 (centres undefined)	-2.35%
COc1cc(OC)cc(C(=O)NCCCn2ccnc2)c1	-1.14%
CCN(C(=O)c1cc([N+](=O)[O-])ccc1NCc1cccnc1)c1ccccc1	-2.09%
CCOC(=O)C1CCCN(Cc2nc(N)nc(Nc3ccc(C)cc3)n2)C1 (centres undefined)	1.57%

SMILES	reporter increase
CCCn1nc(C(=O)Nc2ccc3nc(C)sc3c2)c2ccccc2c1=O	-5.69%
COCCn1c(SCC(=O)N2CCCCCC2)nc2c(c1=O)SCC2	2.05%
Cn1c(CCN2CCN(c3ccccn3)CC2)nc2cc(NS(=O)(=O)c3ccc(F)cc3)ccc21	-5.5%
Cc1cc(Cl)ccc1N1C(=O)CC(SCCC(=O)O)C1=O (centres undefined)	1.84%
O=C1C(C=NCC2CCCO2)=C(O)c2ccccc21 (centres undefined)	-4.51%
CC(=O)NCC(=O)N(Cc1ccco1)C1(C(=O)NC2CCCC2)CCCCC1	-0.741%
CC(C)(C)N1C(=O)[C@H]2[C@@H](c3ccc(Br)cc3)N3C(=O)N(c4cccc(Cl)c4)C(=O)[C@@]3(C)[C@H]2C1=O	-3.13%
COCCN(CCOC)S(=O)(=O)c1ccc(C(=O)Nc2nc3c(s2)CCc2ccccc2-3)cc1	-0.048%
COCCNc1ncnc2c1ncn2[C@H]1CN(Cc2ccc(OC)cc2)C[C@@H](CO)O1	0.218%
C[C@@H]1CN([C@@H](C)CO)C(=O)c2cc(Br)cnc2O[C@@H]1CN(C)C(=O)C1CCCCC1	-0.264%
NNC(=O)CNC(c1ccccc1)c1cc(Cl)ccc1NC(=O)c1ccccc1 (centres undefined)	-3.39%
Cc1ccc(Nc2nc(CSc3nnc(-c4ccncc4)n3-c3ccccc3C)cs2)cc1	-2.15%
O=C(N/N=C\c1cccc(Br)c1)c1ccccc1-n1cccc1	0.034%
Cc1cc(O)ccc1-c1cc(C(=O)NCc2cc(C(F)(F)F)cc(C(F)(F)F)c2)[nH]n1	1.18%
Cc1ccc(C(=O)NCC(c2cccs2)N(C)C)cc1S(=O)(=O)N1CCOCC1 (centres undefined)	0.45%
Cc1cc(S(=O)(=O)c2cc3ccc(O)c(C)c3oc2=O)ccc1F	1.14%
Cc1ccccc1Nc1nc(N)nc(CN2CCN(c3ccccn3)CC2)n1	1.95%
COCCCNC(=O)c1cccc2c(-c3ccc(O)c(OC)c3)coc12	31.5% (active)
O=C(c1ccccc1)C(Cn1cncn1)C(Sc1ccccc1)c1ccccc1 (centres undefined)	-3.83%
CN(CCO)C(=O)c1nc[nH]c1C(=O)N(C)Cc1ccccc1	1.82%
COCCn1cnc2c1c(=O)n(CC(=O)NN)c(=O)n2Cc1ccccc1	-0.206%
Cn1ccc(=Nc2ccc(NC(=O)c3ccc(N=c4ccn(C)c5ccc([N+](=O)[O-])cc45)cc3)cc2)cc1	32.9% (active)
C=CCN(CC=C)S(=O)(=O)c1ccc(C(=O)Nc2nc3c(s2)CCc2ccccc2-3)cc1	55.6% (active)

SMILES	reporter increase
CC(=O)Nc1ccc2nc(NC(=O)CS(=O)(=O)c3ccc(F)cc3)sc2c1	1.57%
Cc1cccc(C)c1NC(=O)Nc1ccccc1-n1ccnc1	0.968%
COc1cccc(C(=O)N2CCC(n3nccc3NC(=O)C3CCOC3)CC2)c1 (centres undefined)	0.842%
CCc1ccccc1NC(=O)Cc1cn(C)c2ccccc12	0.183%
O=C(COC(=O)Cn1cnc2ccccc2c1=O)NCc1ccccc1Cl	0.775%
CCN(CC(=O)Nc1c(F)cccc1F)C(=O)C1CCC1	0.369%
O=C(Cn1cnc2ccccc21)Nc1ccccc1-c1ccccc1	0.271%
N#Cc1ccc(C2=CC(=O)C[C@H](c3ccc(Cl)cc3)C2)cc1	1.89%
C=CCn1c(SCc2c(C)noc2C)nc2sc3c(c2c1=O)CCC(C)C3 (centres undefined)	27.8% (active)
O=C(NCN1CCN(CCO)CC1)c1cnccn1	1.41%
CC/C(=N\NC(=O)c1c(C)nc2ccccn12)c1ccc(Cl)cc1	-0.008%
CN(C)S(=O)(=O)c1ccc(N2CCCC2)c(C(=O)Nc2ccc(Br)cc2F)c1	-1.25%
CC1(C)CC(=O)C=C(NCc2ccncc2)C1	1.27%
C=CCN1C(=O)c2ccc(C(=O)N3CCC(C(=O)OCC)CC3)cc2C1=O	0.619%
COc1cccc(C(NC(C)=O)c2nc(-c3cnc4ccccc4c3)cs2)c1 (centres undefined)	1.72%
COc1cccc(OC)c1C(=O)Nc1ccc2c(c1)n(C)c(=O)n2C	9.32%
Cn1c(=O)n(C)c2cc(C(=O)Nc3ccc4c(c3)OCO4)ccc21	70.1% (active)
CC[C@@]12C(=O)N(c3ccccc3)C(=O)N1[C@H](c1ccc(Br)cc1)[C@@H]1C(=O)N(C(C)(C)C)C(=O)[C@@H]12	-1.3%
COc1ccc([C@@H]2[C@@H]3C(=O)N(C(C)(C)C)C(=O)[C@@H]3[C@]3(Cc4ccccc4)C(=O)N(c4cccc(Br)c4)C(=O)N23)cc1	36.7% (active)
O=c1c2cc(-c3ccccc3)sc2nc2n1N=C(c1cccs1)CS2	-9.8%
CC(Sc1nncs1)C(=O)NCc1ccc2c(c1)OCO2 (centres undefined)	-1.14%
CCCNC(=O)C1(C)CCCN(C(=O)c2cccc(OC(C)=O)c2C)C1 (centres undefined)	-0.136%
CC(C)NC(=O)Nc1cccc2c1O[C@H](CN(C)S(=O)(=O)c1cccs1)[C@@H](C)CN([C@H](C)CO)C2=O	0.641%

SMILES	reporter increase
COc1ccc2[nH]c3c(c2c1)CCN1C(=O)C(CC(=O)NCCc2ccccn2)C[C@H](C(=O)N2CCOCC2)[C@@]31C (some centres undefined)	2.29%
CCN(CC)CCOc1ccc2c(c1)C(=NNC(=O)c1ccccn1)c1cc(OCCN(CC)CC)ccc1-2	68.7% (active)
Cc1ccc2nc(SCc3nnc(-c4ccccc4[N+](=O)[O-])o3)c(C#N)cc2c1	35.7% (active)
COc1ccc(C(C)C)cc1-c1ccc2nncn2c1	-0.123%
CCOC(=O)[C@H]1[C@H]2COc3ccc(OC)cc3[C@@H]2N2C(=O)c3ccc(F)cc3NC(=O)[C@@]12C	7.58%
COc1ccccc1C(=O)COC(=O)CSCC(=O)Nc1cc(C)on1	1.73%
CC(=O)NC(Cc1ccc(F)c(F)c1)C(=O)NC1CCN(c2nnnn2-c2ccccc2)CC1 (centres undefined)	0.485%
COC(=O)c1cccc(N(C(=O)c2ccco2)C(C(=O)NC2CCCC2)c2ccco2)c1 (centres undefined)	1.26%
O=C(NCCN1CCOCC1)c1ccccc1N1C(=O)[C@@H]2Cc3c([nH]c4ccccc34)C(c3cccc(Cl)c3)N2C1=O (some centres undefined)	4.03%
CC(C)OCCCNC(=S)N1CCC(C(=O)c2ccc3c(c2)OCCO3)CC1	-1.26%
Cc1ccc(OCC(=O)Nc2ccc(NC(=O)c3cccs3)cc2)c(C)c1	79.9% (active)
CC(C)CC1C(=O)N(Cc2cn(CC3CCCCC3)nn2)CCS(=O)(=O)N1Cc1ccc(-c2ccc(Cl)cc2)cc1 (centres undefined)	-5.63%
Cc1ccc(S(=O)(=O)N2CCOCC2)cc1NC(=O)c1ccncc1	0.492%
COc1cccc(C(NC(C)=O)c2nc(-c3ccccc3OC)cs2)c1 (centres undefined)	62.8% (active)
CC1CCN(c2ccc(-c3ccc(NC(=O)c4ccco4)cc3)nn2)CC1	-3.17%
Cc1ccc2nc(-c3ccncc3)cc(C(=O)Nc3ccc(OC(F)F)cc3)c2c1	-8.25%
Cc1cccc(NC(=O)C(C)N2C(=O)C3C4CC(C(Br)C4Br)C3C2=O)c1 (centres undefined)	2.15%
Cc1cccc(C(=O)Nc2ccc(C(=O)/C=C/c3cccs3)cc2)c1	-1.77%
COCOc1cccc(CN2CCC(C)(Oc3ccc(SC)cc3)C2)c1 (centres undefined)	-0.871%
O=C(CN1C(=O)NC2(CCc3ccccc32)C1=O)NC1CCCCC1 (centres undefined)	3.09%
